Measurements published in PubChem BioAssay (EPA / NIEHS).
Records with an inconclusive call do not appear. The source made the active and inactive calls. How the source made its calls, unless noted: active means hit-call score of the fitted dose curve at least 0.9, where 1 is the maximum; inactive means score below 0.9.

How the values were obtained:
[1] = target: Oxysterols receptor LXR-alpha (Homo sapiens) (UniProt Q13133); experiment: ATG_LXRa_TRANS: Attagene TRANS-FACTORIAL HepG2 Assay for human Liver X Receptor alpha (LXRa) (AID 2282980; active means hit-call score of the fitted dose curve at least 0.9, where 1 is the maximum); conditions: HepG2 Attagene TRANS reporter, LXRa transactivation
In short: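 In this multiplexed TRANS system, compounds act on HepG2 cells carrying GAL4-UAS reporter units and a receptor-GAL4 fusion for 24 h. Induced reporter RNA is amplified, fluorescently labelled and sized by capillary electrophoresis, with DMSO as baseline.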

[2] = target: Oxysterols receptor LXR-beta (Homo sapiens) (UniProt P55055); experiment: ATG_LXRb_TRANS: Attagene TRANS-FACTORIAL HepG2 Assay for human Liver X Receptor beta (LXRb) (AID 2282981; active means hit-call score of the fitted dose curve at least 0.9, where 1 is the maximum); conditions: HepG2 Attagene TRANS GAL4-LXRb reporter, mRNA
In short: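 Measures induction of a Gal4-driven reporter transcript in HepG2 cells expressing an exogenous LXRb-Gal4 fusion. Cells are exposed to compound for 24 h before RNA isolation and RT-PCR with capillary electrophoresis detection.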

[3] = ATG_M_32_TRANS: Attagene TRANS-FACTORIAL HepG2 Assay for M32 Transcription Factor (Internal Marker) (AID 2282984; active means hit-call score of the fitted dose curve at least 0.9, where 1 is the maximum;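 further: transcript level of a background control reporter unit measured by RT-PCR and capillary electrophoresis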); conditions: HepG2 Attagene TRANS M32 internal marker reporter
In short: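 After 24 h dosing of transfected HepG2 cells, total RNA was reverse-transcribed, reporter sequences PCR-amplified, 6-FAM labelled by primer extension and HpaI-digested before capillary electrophoresis. Signal increase over DMSO was fitted.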

[4] = target: Nuclear receptor subfamily 4 group A member 2 (Homo sapiens) (UniProt P43354); experiment: ATG_NURR1_TRANS: Attagene TRANS-FACTORIAL HepG2 Assay for human Nuclear Receptor Related Protein 1 (NURR1) (AID 2282985; active means hit-call score of the fitted dose curve at least 0.9, where 1 is the maximum); conditions: HepG2 Attagene TRANS reporter, mRNA readout
In short: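 Chimeric NR-Gal4 fusion activity measured in HepG2 after 24 h treatment. Reporter transcripts detected by RT-PCR and capillary electrophoresis fluorescence; positive-direction curve fitting against DMSO.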

[5] = target: Transcriptional activator Myb (Homo sapiens) (UniProt P10242); experiment: ATG_Myb_CIS: Attagene CIS-FACTORIAL HepG2 Assay for human Myeloblastosis (Myb) Proto-Oncogene Transcription Factor (AID 2282986); conditions: HepG2 Attagene CIS-FACTORIAL Myb reporter transcription; actives raise or lower the signal
In short: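 In this HepG2 transient-transfection format, cis-regulated reporter mRNA is quantified 24 h post-dosing by RT-PCR with capillary electrophoresis, fitted bidirectionally to DMSO baseline.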

[6] = target: Nuclear respiratory factor 1 (Homo sapiens) (UniProt Q16656); experiment: ATG_NRF1_CIS: Attagene CIS-FACTORIAL HepG2 Assay for human Nuclear Respiratory Factor 1 (NRF1) Orphan Gene (AID 2282987); conditions: HepG2 NRF1 cis-element reporter, Attagene multiplex; actives raise or lower the signal
In short: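 Using DMSO as baseline, gain- or loss-of-signal was fitted for reporter mRNA levels in HepG2 cells transiently transfected with cis-regulated reporter units. Samples were taken 24 h after dosing and read by RT-PCR with capillary electrophoresis.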

[7] = ATG_NFI_CIS: Attagene CIS-FACTORIAL HepG2 Assay for human Nuclear Factor I (NFI) (AID 2282989); conditions: HepG2 cis-regulatory reporter, NFI response element transcription; actives raise or lower the signal
In short: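 Read-out: reporter mRNA via RT-PCR plus capillary electrophoresis with fluorescence detection. Transiently transfected HepG2 (endogenous TF activity on cis promoters), 24 h compound exposure; gain or loss of signal fitted against DMSO.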

[8] = ATG_NF_kB_CIS: Attagene CIS-FACTORIAL HepG2 Assay for human Nuclear Factor Kappa B (NF-kB) (AID 2282991); conditions: HepG2 Attagene cis-factorial NF-kB reporter mRNA; actives raise or lower the signal
In short: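 Endpoint from a 52-component multiplexed HepG2 reporter panel: cis-regulated transcription units transiently transfected, 24 h dosing, reporter mRNA quantified by RT-PCR and capillary electrophoresis, scored as increase or decrease against DMSO.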

[9] = ATG_NRF2_ARE_CIS: Attagene CIS-FACTORIAL HepG2 Assay for human Nuclear Factor Erythroid 2 Related Factor 2 (NFR2) response to Antioxidant Response Elements (ARE) (AID 2282992); conditions: HepG2 Attagene ARE/NRF2 reporter, transcription factor activity; actives raise or lower the signal;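 on AC50: reporter mRNA level measured by RT-PCR and capillary electrophoresis fluorescence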
In short: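 Readout: reporter mRNA quantified by RT-PCR plus FAM-labelled primer extension, HpaI digestion and capillary electrophoresis, 24 h after dosing transfected HepG2 cells. Gain or loss of signal is fitted bidirectionally against DMSO baseline.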

[10] = ATG_Oct_MLP_CIS: Attagene CIS-FACTORIAL HepG2 Assay for human Octamer-Binding Transcription Factor (Oct) (AID 2282993); conditions: HepG2 Attagene cis-factorial Oct reporter, mRNA; actives raise or lower the signal
In short: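 Read-out: reporter mRNA via RT-PCR plus capillary electrophoresis of 6-FAM-labelled fragments. Transiently transfected HepG2, 24 h exposure, endogenous TF activity on cis elements. Gain or loss of signal fitted relative to DMSO.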

[11] = target: Cellular tumor antigen p53 (Homo sapiens) (UniProt P04637); experiment: ATG_p53_CIS: Attagene CIS-FACTORIAL HepG2 Assay for human p53 Transcription Factor (AID 2282994); conditions: HepG2 p53 cis-element reporter, Attagene mRNA; actives raise or lower the signal
In short: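 Read-out: reporter mRNA by RT-PCR plus capillary electrophoresis with fluorescence detection. Human HepG2 liver cells carried transfected multi-reporter cis-element constructs, dosed 24 h. Gain or loss of signal fitted bidirectionally against DMSO control.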

[12] = target: Hepatocyte nuclear factor 4-alpha (Homo sapiens) (UniProt P41235); experiment: ATG_HNF4a_TRANS: Attagene TRANS-FACTORIAL HepG2 Assay for human Hepatocyte Nuclear Factor 4 alpha (HNF4a) (AID 2282982; active means hit-call score of the fitted dose curve at least 0.9, where 1 is the maximum); conditions: HepG2 HNF4a transactivation reporter, mRNA readout
In short: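 In this trans-factorial format, a chimeric HNF4a-GAL4 fusion drives a GAL4-UAS reporter in transfected HepG2 liver cells. After 24 h treatment, reporter mRNA induction is measured by RT-PCR with capillary electrophoresis, relative to DMSO.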

[13] = target: Myc proto-oncogene protein (Homo sapiens) (UniProt P01106); experiment: ATG_Myc_CIS: Attagene CIS-FACTORIAL HepG2 Assay for human Myelocytomatosis (Myc) Proto-Oncogene Transcription Factor (AID 2282990); conditions: HepG2, Attagene cis-reporter transcription factor activity; actives raise or lower the signal
In short: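 DMSO-normalised, bidirectionally fitted reporter mRNA signal. HepG2 cells transfected with cis reporter constructs, treated 24 h; transcripts detected by RT-PCR, 6-FAM primer extension and CE.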

[14] = ATG_M_06_TRANS: Attagene TRANS-FACTORIAL HepG2 Assay for M06 Transcription Factor (Internal Marker) (AID 2282983; active means hit-call score of the fitted dose curve at least 0.9, where 1 is the maximum); conditions: HepG2 Attagene TRANS M06 internal marker reporter
In short: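 Multi-reporter-transfected HepG2, 24 h treatment; reporter transcripts quantified via RT-PCR, primer-extension labelling and CE. DMSO-normalized gain-of-signal fit.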

[15] = BSK_3C_uPAR: BioMAP Diversity Plus: 3C Assay for Urokinase-type plasminogen activator receptor (uPAR) Biomarker Activity (AID 2282998); conditions: BioMAP 3C HUVEC, uPAR biomarker ELISA; actives raise or lower the signal
In short: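 HUVEC primary cells; 24 h post-dose; uPAR by ELISA; gain or loss of signal fitted bidirectionally vs DMSO baseline.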

[16] = BSK_4H_Eotaxin3: BioMAP Diversity Plus: 4H Assay for Eotaxin 3 Biomarker Activity (AID 2283000); conditions: primary human endothelial cells (HUVEC); actives raise or lower the signal;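 further: CCL26 protein level quantified by ELISA in parallel with SRB cytotoxicity check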
In short: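 ELISA quantitation of CCL26 (Eotaxin-3) protein from chemically dosed human vascular endothelial cells at 24 h; increases and decreases both scored relative to DMSO-treated baseline.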

Measured: AC50

Cellular tumor antigen p53 (Homo sapiens), sequence (P04637 whole entry, looked up): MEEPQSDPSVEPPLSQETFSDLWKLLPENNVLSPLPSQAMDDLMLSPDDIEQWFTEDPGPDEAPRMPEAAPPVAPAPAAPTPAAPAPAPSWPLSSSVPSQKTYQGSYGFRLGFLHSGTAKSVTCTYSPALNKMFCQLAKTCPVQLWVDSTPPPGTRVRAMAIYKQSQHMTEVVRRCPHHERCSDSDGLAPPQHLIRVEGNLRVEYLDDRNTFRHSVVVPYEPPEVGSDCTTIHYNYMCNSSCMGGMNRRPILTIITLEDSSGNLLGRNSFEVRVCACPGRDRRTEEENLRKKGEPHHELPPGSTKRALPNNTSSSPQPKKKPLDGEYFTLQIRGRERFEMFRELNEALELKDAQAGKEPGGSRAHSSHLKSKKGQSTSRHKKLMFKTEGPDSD
Nuclear receptor subfamily 4 group A member 2 (Homo sapiens), sequence (P43354 whole entry, looked up, the tested form may be a part): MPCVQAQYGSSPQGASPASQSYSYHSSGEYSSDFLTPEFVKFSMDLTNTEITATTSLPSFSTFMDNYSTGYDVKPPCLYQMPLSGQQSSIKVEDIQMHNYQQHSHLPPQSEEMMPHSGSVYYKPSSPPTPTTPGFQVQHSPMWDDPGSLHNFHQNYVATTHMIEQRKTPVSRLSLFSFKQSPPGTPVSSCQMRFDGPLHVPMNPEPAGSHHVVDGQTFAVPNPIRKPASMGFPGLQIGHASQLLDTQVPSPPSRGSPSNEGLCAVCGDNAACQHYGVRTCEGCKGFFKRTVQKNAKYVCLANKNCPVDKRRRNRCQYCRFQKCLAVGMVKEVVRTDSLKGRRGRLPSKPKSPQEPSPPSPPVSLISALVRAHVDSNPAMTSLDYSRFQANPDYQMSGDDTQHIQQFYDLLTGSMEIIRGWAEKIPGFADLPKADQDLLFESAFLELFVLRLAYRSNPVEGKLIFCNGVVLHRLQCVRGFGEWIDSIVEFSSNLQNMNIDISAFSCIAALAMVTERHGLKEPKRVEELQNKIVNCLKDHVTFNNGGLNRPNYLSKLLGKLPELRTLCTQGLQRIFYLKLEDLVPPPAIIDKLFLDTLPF
Oxysterols receptor LXR-alpha (Homo sapiens), sequence (Q13133 whole entry, looked up, the tested form may be a part): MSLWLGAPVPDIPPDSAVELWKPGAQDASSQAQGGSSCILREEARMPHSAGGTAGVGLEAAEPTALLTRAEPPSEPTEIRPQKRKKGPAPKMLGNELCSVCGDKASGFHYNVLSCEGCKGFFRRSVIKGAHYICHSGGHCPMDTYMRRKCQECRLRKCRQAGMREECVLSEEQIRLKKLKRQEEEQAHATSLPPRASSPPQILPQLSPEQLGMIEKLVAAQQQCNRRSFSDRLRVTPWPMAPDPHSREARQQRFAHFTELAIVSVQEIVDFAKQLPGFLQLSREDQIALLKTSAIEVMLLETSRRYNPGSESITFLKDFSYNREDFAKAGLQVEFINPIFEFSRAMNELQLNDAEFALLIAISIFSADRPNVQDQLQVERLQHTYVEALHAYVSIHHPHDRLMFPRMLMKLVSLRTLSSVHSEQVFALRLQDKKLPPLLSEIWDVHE
Myc proto-oncogene protein (Homo sapiens), sequence (P01106 whole entry, looked up): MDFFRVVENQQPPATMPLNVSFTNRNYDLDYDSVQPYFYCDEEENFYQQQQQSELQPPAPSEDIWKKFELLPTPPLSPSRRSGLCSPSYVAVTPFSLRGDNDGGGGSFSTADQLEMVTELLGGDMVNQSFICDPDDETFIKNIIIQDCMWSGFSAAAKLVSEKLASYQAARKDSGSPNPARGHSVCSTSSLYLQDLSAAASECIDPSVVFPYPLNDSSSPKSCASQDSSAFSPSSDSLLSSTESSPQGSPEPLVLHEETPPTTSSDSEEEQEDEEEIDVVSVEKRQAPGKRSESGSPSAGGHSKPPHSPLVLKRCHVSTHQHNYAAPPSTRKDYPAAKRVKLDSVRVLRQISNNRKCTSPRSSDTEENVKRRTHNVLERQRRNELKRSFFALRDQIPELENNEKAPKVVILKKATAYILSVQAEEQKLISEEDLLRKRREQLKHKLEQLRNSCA
Oxysterols receptor LXR-beta (Homo sapiens), sequence (P55055 whole entry, looked up, the tested form may be a part): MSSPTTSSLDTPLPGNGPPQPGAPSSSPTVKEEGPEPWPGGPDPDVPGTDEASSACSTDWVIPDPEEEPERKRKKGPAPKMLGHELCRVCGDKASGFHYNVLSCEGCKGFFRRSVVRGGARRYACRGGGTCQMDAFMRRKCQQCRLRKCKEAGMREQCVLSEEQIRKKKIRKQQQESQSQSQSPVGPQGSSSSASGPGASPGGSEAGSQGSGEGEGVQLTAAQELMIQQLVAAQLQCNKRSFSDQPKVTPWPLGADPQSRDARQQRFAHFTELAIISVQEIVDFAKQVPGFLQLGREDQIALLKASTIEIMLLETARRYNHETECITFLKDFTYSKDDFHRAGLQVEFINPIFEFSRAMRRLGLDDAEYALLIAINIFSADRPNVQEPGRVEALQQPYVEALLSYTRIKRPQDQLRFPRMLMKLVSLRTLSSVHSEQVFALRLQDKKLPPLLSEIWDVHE
Transcriptional activator Myb (Homo sapiens), sequence (P10242 whole entry, looked up): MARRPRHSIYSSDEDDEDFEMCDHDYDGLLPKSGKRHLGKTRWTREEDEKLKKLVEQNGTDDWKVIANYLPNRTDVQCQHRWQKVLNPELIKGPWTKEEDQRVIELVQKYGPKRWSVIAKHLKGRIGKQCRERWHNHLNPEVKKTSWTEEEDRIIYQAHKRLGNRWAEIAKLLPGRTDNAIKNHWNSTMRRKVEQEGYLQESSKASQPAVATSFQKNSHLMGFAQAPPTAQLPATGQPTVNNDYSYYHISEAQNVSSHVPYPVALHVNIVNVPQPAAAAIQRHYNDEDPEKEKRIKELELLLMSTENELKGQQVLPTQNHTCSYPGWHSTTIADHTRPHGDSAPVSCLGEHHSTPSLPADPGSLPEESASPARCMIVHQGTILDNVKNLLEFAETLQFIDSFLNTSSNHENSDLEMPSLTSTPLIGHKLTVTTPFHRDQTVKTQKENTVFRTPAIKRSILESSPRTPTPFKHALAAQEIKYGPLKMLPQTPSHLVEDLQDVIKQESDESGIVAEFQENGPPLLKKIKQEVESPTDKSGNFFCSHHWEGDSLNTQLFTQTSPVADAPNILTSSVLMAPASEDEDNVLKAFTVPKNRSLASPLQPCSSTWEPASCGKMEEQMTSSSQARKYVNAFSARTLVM
Hepatocyte nuclear factor 4-alpha (Homo sapiens), sequence (P41235 whole entry, looked up, the tested form may be a part): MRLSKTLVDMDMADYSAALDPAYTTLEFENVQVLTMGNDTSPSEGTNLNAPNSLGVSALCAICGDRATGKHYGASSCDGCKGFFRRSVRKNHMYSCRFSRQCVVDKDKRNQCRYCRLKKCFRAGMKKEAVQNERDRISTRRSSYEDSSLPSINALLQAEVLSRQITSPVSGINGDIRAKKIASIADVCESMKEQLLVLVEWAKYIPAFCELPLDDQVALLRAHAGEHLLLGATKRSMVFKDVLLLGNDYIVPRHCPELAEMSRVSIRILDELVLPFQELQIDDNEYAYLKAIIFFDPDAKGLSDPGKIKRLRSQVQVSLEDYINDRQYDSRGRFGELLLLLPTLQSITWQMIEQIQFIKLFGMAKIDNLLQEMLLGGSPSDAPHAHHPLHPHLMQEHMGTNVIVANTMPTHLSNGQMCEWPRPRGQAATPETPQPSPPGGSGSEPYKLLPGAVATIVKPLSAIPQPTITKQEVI
Nuclear respiratory factor 1 (Homo sapiens), sequence (Q16656 whole entry, looked up): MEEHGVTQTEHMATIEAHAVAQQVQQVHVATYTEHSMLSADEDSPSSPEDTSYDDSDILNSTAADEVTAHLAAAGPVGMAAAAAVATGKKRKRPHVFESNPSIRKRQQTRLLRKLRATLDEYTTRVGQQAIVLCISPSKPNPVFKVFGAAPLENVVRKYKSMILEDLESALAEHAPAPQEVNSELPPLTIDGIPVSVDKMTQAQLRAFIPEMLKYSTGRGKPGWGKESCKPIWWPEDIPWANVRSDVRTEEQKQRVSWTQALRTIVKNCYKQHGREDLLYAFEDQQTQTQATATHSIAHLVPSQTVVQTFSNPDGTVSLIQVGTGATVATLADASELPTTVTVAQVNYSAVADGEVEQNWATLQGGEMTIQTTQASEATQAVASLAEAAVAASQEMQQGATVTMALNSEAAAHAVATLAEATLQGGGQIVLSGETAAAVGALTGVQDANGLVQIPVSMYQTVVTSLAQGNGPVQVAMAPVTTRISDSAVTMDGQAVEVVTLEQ

CCCCCCOC(=O)CC
inactive: [1] | [2] | [3] | [4] | [5] | [6] | [7] | [8] | [9] | [10] | [11]

CCCC[n+]1ccccc1
inactive: [1] | [2] | [12] | [3] | [4] | [5] | [6] | [7] | [13] | [9] | [10]

COc1ccc(O)cc1
inactive: [1] | [2] | [3] | [4] | [5] | [6] | [7] | [13] | [8] | [9] | [10] | [11]

COc1nc(C)nc(N)n1
inactive: [1] | [12] | [14] | [3] | [4] | [5] | [6] | [7] | [13] | [8] | [9] | [10]

OCCOCCOCCOCCO
inactive: [1] | [12] | [14] | [3] | [4] | [5] | [6] | [7] | [13] | [8] | [9] | [10] | [11]

Nc1ccc(S(=O)(=O)O)c(N)c1
inactive: [1] | [2] | [14] | [4] | [6] | [7] | [13] | [8] | [9] | [10] | [11]

COC(=O)OC
inactive: [1] | [2] | [14] | [3] | [4] | [5] | [6] | [13] | [9] | [10] | [11]

N#Cc1nc(Cl)c(Cl)c(Cl)c1Cl
active: [12] 5.77 µM | [5] 2.71 µM | [6] 5.93 µM | [7] 6.05 µM | [8] 4.63 µM | [9] 0.885 µM | [10] 2.54 µM
inactive: [1] | [14] | [3] | [4] | [13]

CCCCCCCCCCN
inactive: [1] | [2] | [3] | [4] | [5] | [6] | [7] | [13] | [8] | [10] | [11]

CSc1nc(NC2CC2)nc(NC(C)(C)C)n1
inactive: [1] | [2] | [14] | [3] | [5] | [6] | [7] | [13] | [8] | [10] | [11]

C=C(C)C(=O)O
inactive: [1] | [2] | [3] | [4] | [5] | [6] | [7] | [13] | [9] | [10] | [11]

C=C(C)[C@@H]1CCC2=CC(=O)C[C@@H](C)[C@]2(C)C1
inactive: [1] | [2] | [14] | [3] | [5] | [6] | [7] | [13] | [8] | [10] | [11]
active: [9] 80.7 µM

CC(C)(C)c1cc(CCC(=O)NN)cc(C(C)(C)C)c1O
inactive: [1] | [2] | [5] | [6] | [7] | [8] | [9] | [10] | [11]

NC(=O)NC1NC(=O)NC1=O (stereo not given)
inactive: [1] | [2] | [14] | [3] | [5] | [6] | [7] | [13] | [8] | [9] | [10] | [11]

COc1cc(C=O)ccc1OC(=O)C(C)C
inactive: [1] | [2] | [14] | [4] | [5] | [6] | [7] | [13] | [8] | [9] | [10] | [11] | [15] | [16]

C/C=C(\C)C(=O)OCc1ccccc1
inactive: [1] | [2] | [14] | [3] | [4] | [5] | [6] | [7] | [8] | [9] | [10] | [11]

CC(CN1c2ccccc2Sc2ccccc21)N(C)C (stereo not given)
inactive: [1] | [2] | [12] | [4] | [5] | [6] | [7] | [13] | [8] | [9]
active: [10] 38.8 µM | [11] 30.5 µM

CCCCCC=CCC(=O)OC
inactive: [1] | [2] | [12] | [4] | [5] | [6] | [13] | [8] | [10] | [11]

Nc1cc(Cl)c(O)c(Cl)c1
inactive: [1] | [2] | [3] | [4] | [5] | [6] | [7]
active: [12] 100 µM | [13] 100 µM | [8] 46.8 µM | [9] 26.5 µM | [10] 100 µM | [11] 144 µM

CCCOCC(C)O (stereo not given)
inactive: [1] | [2] | [12] | [14] | [5] | [6] | [13] | [10]

CCCCC[Si](OCC)(OCC)OCC
inactive: [1] | [2] | [14] | [5] | [6] | [7] | [13] | [8] | [9] | [10]

CC(=O)c1c(C)cc(C(C)(C)C)cc1C
inactive: [1] | [2] | [12] | [14] | [4] | [5] | [6] | [7] | [13] | [8] | [10] | [11]
